The source made the active and inactive calls.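 How the source made its calls: active means at least 20% inhibition of 6-phosphogluconate dehydrogenase activity; inactive means the rest.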 Where a SMILES comes first, the peptide text is derived from it.
Each compound was assayed against 6-phosphogluconate dehydrogenase, decarboxylating (Homo sapiens) (UniProt P52209) (assay: 6PGD enzyme inhibitors, primary screen, biochemical, human, recombinant enzyme, NADPH absorbance (AID 1159550)). Conditions: recombinant 6PGD, NADPH absorbance 341 nm; at 10 µM; stronger effect = higher value.
Chain of 6-phosphogluconate dehydrogenase, decarboxylating (Homo sapiens) (P52209 whole entry, looked up): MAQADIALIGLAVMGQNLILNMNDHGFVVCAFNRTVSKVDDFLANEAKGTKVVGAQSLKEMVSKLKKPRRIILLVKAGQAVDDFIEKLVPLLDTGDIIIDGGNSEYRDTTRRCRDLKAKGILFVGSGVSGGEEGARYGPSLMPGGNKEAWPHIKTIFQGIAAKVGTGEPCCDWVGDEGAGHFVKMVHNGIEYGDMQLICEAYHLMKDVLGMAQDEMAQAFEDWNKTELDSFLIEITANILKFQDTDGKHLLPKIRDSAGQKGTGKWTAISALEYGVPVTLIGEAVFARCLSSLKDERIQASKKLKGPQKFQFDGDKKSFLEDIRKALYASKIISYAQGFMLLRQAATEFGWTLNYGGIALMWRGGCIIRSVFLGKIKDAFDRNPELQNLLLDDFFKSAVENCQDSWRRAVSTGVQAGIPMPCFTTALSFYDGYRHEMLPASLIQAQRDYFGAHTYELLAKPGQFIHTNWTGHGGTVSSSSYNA

inhibition, inactive:
CC(=O)O[C@@H]1CC2C(C)(C)CCC(=O)[C@]2(C)C2CC[C@@]3(C)[C@H](c4ccoc4)OC(=O)C4OC43[C@@]21C (stereo partly drawn) -0.737%
CC(C)C[C@H](NC(=O)[C@H](C)N)C(=O)O (H-Ala-Leu-OH) -6.83%
CCOC(=O)C(=O)C1(C(=O)OCC)Oc2cc(OC)cc(OC)c2C(=O)C1c1ccccc1 (stereo not drawn) 14.2%
CC(=O)O[C@H]1CC[C@]2(C)[C@H]3CC=C4[C@@H]5CC(C)(C)CC[C@]5(C(=O)O)CC[C@@]4(C)[C@]3(C)CC[C@H]2C1(C)C -0.817%
CC(=O)Oc1ccc2c(c1)CC[C@@H]1[C@@H]2CC[C@]2(C)C(=O)CC[C@@H]12 -18%
COc1ccc(-c2coc3cc(O)ccc3c2=O)c(OC)c1O 1.46%
CC(=O)O[C@@H]1C[C@H]2C(C)(C)C(=O)[C@@H]3O[C@@H]3[C@]2(C)[C@H]2CC[C@@]3(C)[C@H](c4ccoc4)OC(=O)[C@H]4O[C@]43[C@@]21C -3.37%
O=c1c(O)cccc2c([C@H]3Oc4cc(O)cc(O)c4C[C@H]3O)cc(O)c(O)c12 3.21%
